# From PubChem BioAssay AID624151 (Broad Institute, 2012)
# In all, about 28,000 compounds went through this assay and about 410 (1.5%) were called active. Many of the other results were omitted from the sample, so actives are more common in it than they were. Values without a mark were called inactive. Cut-off read from the data, not from the text of the source: active = activation above about 52%; inconclusive = no clear call, values can overlap the other calls; inactive = below that.
# Assay: mutant p53 pathway re-activators, primary screen, cell-based, SW480, luciferase, single point, HTS (AID 624151)
# Conditions: SW480 PUMA-promoter luciferase, p53 mutant reactivation; at 9.98 µM; active compounds read high
row,Compound,activation
1,O=C(CSc1nnc(-c2ccccc2F)n1-c1ccccc1)Nc1ccc(Br)cc1,-2.35%
2,COc1ccc(S(=O)(=O)N(C)C[C@H]2OCCCC[C@@H](C)Oc3ccc(NC(=O)NC(C)C)cc3C(=O)N([C@H](C)CO)C[C@H]2C)cc1,-3.86%
3,Cc1ccc(C(=O)Oc2ccc(C(=O)CSc3nc4ccccc4o3)cc2)cc1,45.6%
4,COC(=O)c1cc(OC)c(OC)cc1NC(=O)c1cc(-c2ccc(C)o2)nc2ccccc12,21.7%
5,COc1cccc(C#Cc2cnc3c(c2)C(=O)N([C@@H](C)CO)C[C@H](C)[C@@H](CN(C)C(=O)C2CCC2)O3)c1,9.52%
6,O=C(CSc1nnc2ccc3ccccc3n12)Nc1ccc2c(c1)OCCO2,64.7% (active)
7,C[C@@H]1CN([C@H](C)CO)C(=O)c2cc(-c3cncnc3)cnc2O[C@@H]1CN(C)Cc1ccc(Oc2ccccc2)cc1,9.54%
8,O=C(C[C@@H]1C[C@H]2c3cc(NC(=O)NC4CCCC4)ccc3O[C@H]2[C@H](CO)O1)NCc1cc(F)ccc1F,-2.6%
9,CCOc1ccc2c(=O)c(Oc3ccccc3Br)coc2c1,53.9% (active)
10,Cc1cc(C)c2oc(-c3ccc(C)c(NC(=O)COc4ccccc4C)c3)nc2c1,-4.75%
11,COc1cc([C@H](Cc2ccccc2)NC(C)=O)oc(=O)c1,12.8%
12,COC(=O)COc1cccc(NC(=O)c2cc(OC)c(OC)c(OC)c2)c1,9.43%
13,Cc1cc(=O)oc2cc(OC(C)C(=O)Nc3ccc(N4CCOCC4)cc3)ccc12 (stereo unspecified),7.05%
14,C[C@H]1CN([C@@H](C)CO)C(=O)c2cc(C3=CCCC3)cnc2O[C@H]1CN(C)Cc1ccccc1C(=O)O,16.5%
15,O=C1c2ccccc2C(=O)N1CCCc1nc2ccccc2c(=O)n1-c1nc2ccccc2s1,102% (active)
16,COc1ccc(NC(=O)CSC2CC(=O)N(c3ccc(F)cc3)C2=O)cc1 (stereo unspecified),-1.05%
17,COc1ccc(Cl)cc1NC(=O)CSc1nnc(-c2ccc(Cl)c(Cl)c2)n1C,1.7%
18,CC(NS(=O)(=O)c1ccc(F)cc1)C(=O)Nc1ccc(I)cc1 (stereo unspecified),-13.8%
19,COc1cccc(C#Cc2cnc3c(c2)C(=O)N([C@@H](C)CO)C[C@H](C)[C@H](CN(C)CC2CC2)O3)c1,4.89%
20,CCCNC(=O)N(C)C[C@@H]1Oc2ncc(-c3cccc(C#N)c3)cc2C(=O)N([C@@H](C)CO)C[C@@H]1C,2.46%
21,COc1ccc(NC(=O)C(=O)NCC(=O)Nc2cccc(C(F)(F)F)c2)cc1,3.32%
22,C[C@H]1CN([C@@H](C)CO)C(=O)c2cc(/C=C/c3ccccc3)cnc2O[C@@H]1CN(C)C(=O)c1ccc(F)cc1,5.51%
23,O=C(CN1CCOCC1)Nc1ccc(NC(=O)CN2CCOCC2)c(Cl)c1,-19.4%
24,C[C@@H]1CN([C@@H](C)CO)S(=O)(=O)c2ccc(-c3cccc(C#N)c3)cc2O[C@@H]1CN(C)Cc1cccc(F)c1,-25.7%
25,COc1cc(NC(=O)COc2ccccc2Br)c(OC)cc1Cl,132% (active)
26,C[C@@H]1CN([C@@H](C)CO)C(=O)c2c(c3ccccc3n2C)-c2ccccc2CO[C@@H]1CN(C)S(=O)(=O)CC(F)(F)F,6.74%

row,Compound,activation
1,COC(=O)Cc1c(C)nc2nc(COc3ccccc3)[nH]n2c1=O,10.4%
2,O=C(CSc1nnc(-c2ccncc2)n1-c1ccc(Cl)cc1)Nc1ccc(C(=O)O)cc1,7.38%
3,COc1ccc(OC)c(NC(=O)CSc2n[nH]c(-c3ccncc3)n2)c1,-8.93%
4,COc1ccccc1NC(=O)CSc1n[nH]c(C)n1,-9.46%
5,CN(CC(=O)Nc1ccccc1C#N)S(=O)(=O)c1ccc2ccccc2c1,0.461%
6,COc1ccc(S(=O)(=O)N(C)CC(=O)Nc2ccc3c(c2)OCCO3)cc1OC,-12.9%
7,CC(C)C#Cc1ccc2c(c1)O[C@@H](CN(C)Cc1ccncc1)[C@@H](C)CN([C@@H](C)CO)S2(=O)=O,-4.79%
8,COc1ccc(C(=O)Nc2cc(C)ccc2NC(=O)COc2ccccc2)cc1,28%
9,CCOc1csc2nc(C)cc(C)c12,7.54%
10,C[C@@H]1CN([C@H](C)CO)C(=O)c2c(c3ccccc3n2C)-c2ccccc2CO[C@H]1CN(C)S(=O)(=O)c1ccccc1F,1.72%
11,O=C(COc1ccc([N+](=O)[O-])cc1)Nc1ccc2oc(-c3cccc(F)c3)nc2c1,43.6%
12,C[C@@H]1CN([C@@H](C)CO)S(=O)(=O)c2ccc(C#CCC3CCCC3)cc2O[C@H]1CN(C)Cc1ccc(C(=O)O)cc1,-0.35%
13,C[C@@H]1CN([C@H](C)CO)C(=O)c2cc(-c3ccc(C#N)cc3)cnc2O[C@@H]1CN(C)CC1CC1,-0.916%
14,Cc1ccc(C(=O)O)cc1S(=O)(=O)NCCCO,-7.19%
15,Cc1csc2nc(SCC(=O)Nc3ccc([N+](=O)[O-])cc3)[nH]c(=O)c12,15.6%
16,Cc1ccc([N+](=O)[O-])cc1NC(=O)CSC1=NCCS1,-5.18%
17,CC(=O)N1C(=S)NC(=O)/C1=C/c1c(Cl)cccc1Cl,-5.19%
18,Cc1cc(C)c(C)c(Oc2coc3cc(OCC(=O)Nc4ccccc4Cl)ccc3c2=O)c1,-8.1%
19,CC(=O)Nc1ccc(NC(=O)COc2ccccc2C(=O)Nc2cccc(Cl)c2Cl)cc1,-38.7%
20,O=C(O)CCSc1nnc2c(n1)[nH]c1ccccc12,-2.83%
21,COC(=O)c1cc(OC)c(OC)cc1NC(=O)COc1ccc(Cl)cc1,-22.9%
22,CCOc1ccc(Cl)cc1S(=O)(=O)NC1CC(C)(C)NC(C)(C)C1,2.34%
23,O=C(C[C@H]1C[C@@H]2c3cc(NS(=O)(=O)c4ccc(F)cc4)ccc3O[C@@H]2[C@@H](CO)O1)NCc1cccc(F)c1,-7.78%
24,Cc1ccc2nc(-c3ccc(Cl)c(NC(=O)COc4ccc(Br)cc4)c3)oc2c1,91.4% (active)
25,CC(C)CC#Cc1cnc2c(c1)C(=O)N([C@@H](C)CO)C[C@H](C)[C@@H](CN(C)Cc1ccccc1C(=O)O)O2,-10.9%
26,COc1ccc(-c2nnc(SCC(=O)Nc3cccc(SC)c3)n2C)cc1,-10.6%

row,Compound,activation
1,CS(=O)(=O)N(CC(=O)Nc1ccccc1C(=O)N1CCOCC1)c1ccc(I)cc1,9.09%
2,CCOc1ccc(OCC(=O)Nc2cc(C)c(Cl)cc2OC)cc1,8.21%
3,O=C1c2ccccc2C(=O)N1CCCn1c2ccccc2c2nc3ccc([N+](=O)[O-])cc3cc21,9.36%
4,O=C(CSc1nnc(-c2ccncc2)n1-c1ccccc1)Nc1ccc(Cl)c(Cl)c1,16.3%
5,C[C@H](CO)N1C[C@H](C)[C@H](CN(C)Cc2cccc(C(=O)O)c2)Oc2ncc(-c3ccccc3F)cc2C1=O,5.45%
6,CCCN(Cc1cc2cccc(C)c2[nH]c1=O)S(C)(=O)=O,-2.56%
7,COC(=O)c1cc(OC)c(OC)cc1NC(=O)COc1ccccc1Cl,10.4%
8,C[C@@H]1CN([C@H](C)CO)C(=O)c2cc(C#CC3(O)CCCC3)cnc2O[C@H]1CN(C)C(=O)C1CCC1,15%
9,CCCNC(=O)C[C@H]1C[C@@H]2c3cc(NS(=O)(=O)c4cccc(OC)c4)ccc3O[C@@H]2[C@@H](CO)O1,9.83%
10,COc1ccccc1-c1cnc2c(c1)C(=O)N([C@H](C)CO)C[C@H](C)[C@@H](CN(C)CC1CCOCC1)O2,5.27%
11,COc1ccc(N(CC(=O)Nc2ccccc2F)S(C)(=O)=O)cc1,-10.8%
12,O=C(C[C@H]1C[C@@H]2c3cc(NC(=O)c4ccc5c(c4)OCO5)ccc3O[C@@H]2[C@@H](CO)O1)NCCN1CCCCC1,13.6%
13,CC(=O)CCc1c(C)[nH]c2ccc(C)cc2c1=O,14.2%
14,COc1ccc(NC(=O)Cn2cnc3sc(C)c(C)c3c2=O)cc1,4.48%
15,C[C@@H]1CN([C@@H](C)CO)S(=O)(=O)c2ccc(C#CC3(O)CCCC3)cc2O[C@H]1CN(C)C(=O)c1ccncc1,7.47%
16,Cc1ccn2c(NC(=O)C(C)(C)Oc3ccc(Cl)cc3)c(-c3ccc(F)cc3)nc2c1,-19%
17,C[C@@H]1CN([C@H](C)CO)S(=O)(=O)c2ccc(C#CC3CC3)cc2O[C@H]1CN(C)C(=O)C1CCCCC1,-13.7%
18,Cc1ccccc1-c1ccc2c(c1)O[C@@H](CN(C)C(=O)Nc1ccc(F)cc1)[C@H](C)CN([C@@H](C)CO)S2(=O)=O,-36.4%
19,CCCNC(=O)N(C)C[C@@H]1Oc2ncc(-c3ccccc3F)cc2C(=O)N([C@@H](C)CO)C[C@H]1C,16.1%
20,C[C@@H]1CN([C@@H](C)CO)C(=O)c2cc(C#CC(C)(C)O)cnc2O[C@H]1CN(C)Cc1cccc(F)c1,-7.7%
21,CCCC#Cc1ccc2c(c1)O[C@@H](CN(C)CC1CC1)[C@@H](C)CN([C@H](C)CO)S2(=O)=O,1.22%
22,CS(=O)(=O)N(CC(=O)Nc1ccc(Br)cc1)c1cc(Cl)c(Cl)cc1Cl,-23.8%
23,CCCN(C)C[C@@H]1Oc2cc(-c3cccc(C#N)c3)ccc2S(=O)(=O)N([C@@H](C)CO)C[C@@H]1C,2.45%
24,COc1ccccc1CC(=O)Nc1ccc(-c2nnc(-c3ccc(C)cc3)o2)cc1,-31.3%
